Test results taken from PubChem BioAssay AID1159580 (chemical genetic matrix, 2015).
Several values for one entry are separate records, joined by “and”; a condition that tells them apart may be missing. Equal values may be shown once. About 2,000 (36%) of roughly 5,500 compounds were called active. Inconclusive results (about 18%) are left out. Rule as the data show it: active = normalized growth mostly below about 0.91 (no sharp cut-off); inconclusive = no clear call, values can overlap the other calls; inactive = mostly above about 0.92. The list shows a part of the results.

Test: chemical genetic growth profiling, strain panel (AID 1159580);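 also: tested at 20 µM; growth read once vehicle control cultures reached saturation at 30 °C; 1 = growth at the plate median or of vehicle wells; lower values mean less growth of the strain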
Details: growth OD

Measured: normalized growth

CCC1(c2ccc(N)cc2)CCC(=O)NC1=O (stereo not drawn)
active: S. cerevisiae deletion strains, locus YPL078C, strain atp4, hits give low values 0.89
inactive: S. cerevisiae deletion strains, locus YJR075W, strain HOC1, hits give low values 0.998 | S. cerevisiae deletion strains, locus YKL009W, strain mrt4, hits give low values 1.01 | S. cerevisiae deletion strains, locus YKL068W, hits give low values 1 | S. cerevisiae deletion strains, locus YKL085W, strain MDH1 (second series), hits give low values 1 | S. cerevisiae deletion strains, locus YKL085W, strain MDH1, hits give low values 1 | S. cerevisiae deletion strains, locus YKL160W, strain elf1, hits give low values 0.939 | S. cerevisiae deletion strains, locus YKR001C, strain vps1, hits give low values 0.995 | S. cerevisiae deletion strains, locus YKR026C, strain gcn3, hits give low values 0.961 | S. cerevisiae deletion strains, locus YKR091W, strain srl3, hits give low values 0.977 | S. cerevisiae deletion strains, locus YLL001W, strain dnm1, hits give low values 0.903 | S. cerevisiae deletion strains, locus YLL026W, hits give low values 0.956 | S. cerevisiae deletion strains, locus YLL041C, strain sdh2, hits give low values 0.968 | S. cerevisiae deletion strains, locus YLR027C, strain aat2, hits give low values 0.94 | S. cerevisiae deletion strains, locus YLR039C, strain RIC1, hits give low values 1.02 | S. cerevisiae deletion strains, locus YLR058C, strain SHM2, hits give low values 1.01 | S. cerevisiae deletion strains, locus YLR102C, strain apc9, hits give low values 0.992 | S. cerevisiae deletion strains, locus YLR113W, strain HOG1, hits give low values 1.06 | S. cerevisiae deletion strains, locus YLR221C, strain rsa3, hits give low values 0.99 | S. cerevisiae deletion strains, locus YLR258W, strain gsy2, hits give low values 0.992 | S. cerevisiae deletion strains, locus YLR262C, strain YPT6 (second series), hits give low values 0.999 | S. cerevisiae deletion strains, locus YLR262C, strain YPT6, hits give low values 1.03 | S. cerevisiae deletion strains, locus YLR268W, strain sec22, hits give low values 1.01 | S. cerevisiae deletion strains, locus YLR320W, strain mms22, hits give low values 0.978 | S. cerevisiae deletion strains, locus YLR330W, strain CHS5, hits give low values 1.01 | S. cerevisiae deletion strains, locus YLR342W, strain FKS1 (second series), hits give low values 1.02 | S. cerevisiae deletion strains, locus YLR342W, strain FKS1, hits give low values 0.926 | S. cerevisiae deletion strains, locus YLR357W, strain rsc2, hits give low values 0.917 | S. cerevisiae deletion strains, locus YLR370C, strain arc18, hits give low values 0.969 | S. cerevisiae deletion strains, locus YLR371W, strain rom2, hits give low values 0.997 | S. cerevisiae deletion strains, locus YLR384C, strain iki3, hits give low values 0.972 | S. cerevisiae deletion strains, locus YLR418C, strain cdc73, hits give low values 1 | S. cerevisiae deletion strains, locus YML016C, strain PPZ1, hits give low values 1.01 | S. cerevisiae deletion strains, locus YML032C, strain rad52, hits give low values 1 | S. cerevisiae deletion strains, locus YML120C, strain ndi1, hits give low values 0.93 | S. cerevisiae deletion strains, locus YML124C, strain tub3, hits give low values 0.985 | S. cerevisiae deletion strains, locus YMR058W, strain fet3, hits give low values 0.944 | S. cerevisiae deletion strains, locus YMR078C, strain ctf18, hits give low values 0.997 | S. cerevisiae deletion strains, locus YMR125W, strain sto1, hits give low values 0.988 | S. cerevisiae deletion strains, locus YMR129W, hits give low values 0.969 | S. cerevisiae deletion strains, locus YMR205C, strain PFK2, hits give low values 1 | S. cerevisiae deletion strains, locus YMR223W, strain ubp8, hits give low values 0.993 | S. cerevisiae deletion strains, locus YMR231W, strain pep5, hits give low values 0.973 | S. cerevisiae deletion strains, locus YMR263W, strain SAP30, hits give low values 1 | S. cerevisiae deletion strains, locus YMR307W, strain GAS1, hits give low values 0.942 | S. cerevisiae deletion strains, locus YNL067W, strain RPL9B, hits give low values 0.997 | S. cerevisiae deletion strains, locus YNL071W, strain lat1, hits give low values 0.986 | S. cerevisiae deletion strains, locus YNL128W, strain TEP1, hits give low values 1.01 | S. cerevisiae deletion strains, locus YNL153C, strain GIM3, hits give low values 1.02 | S. cerevisiae deletion strains, locus YNL175C, strain NOP13, hits give low values 0.992 | S. cerevisiae deletion strains, locus YNL183C, strain NPR1, hits give low values 0.974 | S. cerevisiae deletion strains, locus YNL197C, strain WHI3, hits give low values 0.987 | S. cerevisiae deletion strains, locus YNL209W, strain ssb2, hits give low values 0.997 | S. cerevisiae deletion strains, locus YNL224C, strain SQS1, hits give low values 1.02 | S. cerevisiae deletion strains, locus YNL233W, strain BNI4, hits give low values 0.994 | S. cerevisiae deletion strains, locus YNL248C, strain rpa49, hits give low values 0.955 | S. cerevisiae deletion strains, locus YNL250W, strain rad50, hits give low values 1 | S. cerevisiae deletion strains, locus YNL271C, strain bni1, hits give low values 0.995 | S. cerevisiae deletion strains, locus YNL298W, strain CLA4, hits give low values 0.992 | S. cerevisiae deletion strains, locus YNL307C, strain MCK1, hits give low values 0.999 | S. cerevisiae deletion strains, locus YNL322C, strain KRE1 (second series), hits give low values 0.973 | S. cerevisiae deletion strains, locus YNL322C, strain KRE1, hits give low values 0.996 and 1.02 | S. cerevisiae deletion strains, locus YNR049C, strain mso1, hits give low values 0.971 | S. cerevisiae deletion strains, locus YNR052C, strain pop2, hits give low values 0.988 | S. cerevisiae deletion strains, locus YOL012C, strain htz1 0.83 | S. cerevisiae deletion strains, locus YOL147C, strain pex11, hits give low values 0.999 | S. cerevisiae deletion strains, locus YOR001W, strain rrp6, hits give low values 0.934 | S. cerevisiae deletion strains, locus YOR061W, strain CKA2, hits give low values 1.02 | S. cerevisiae deletion strains, locus YOR069W, strain VPS5, hits give low values 1 | S. cerevisiae deletion strains, locus YOR070C, strain gyp1, hits give low values 0.987 | S. cerevisiae deletion strains, locus YOR080W, strain dia2, hits give low values 0.958 | S. cerevisiae deletion strains, locus YOR083W, strain WHI5 (second series), hits give low values 1.02 | S. cerevisiae deletion strains, locus YOR083W, strain WHI5, hits give low values 0.922 | S. cerevisiae deletion strains, locus YOR106W, strain vam3, hits give low values 0.899 | S. cerevisiae deletion strains, locus YOR136W, strain idh2, hits give low values 0.983 | S. cerevisiae deletion strains, locus YOR144C, strain elg1, hits give low values 1 | S. cerevisiae deletion strains, locus YOR184W, strain ser1, hits give low values 1.02 | S. cerevisiae deletion strains, locus YOR231W, strain MKK1, hits give low values 1.05 | S. cerevisiae deletion strains, locus YOR265W, strain rbl2, hits give low values 0.966 | S. cerevisiae deletion strains, locus YOR270C, strain vph1, hits give low values 0.977 | S. cerevisiae deletion strains, locus YOR290C, strain snf2, hits give low values 0.995 | S. cerevisiae deletion strains, locus YOR316C, strain cot1, hits give low values 0.996 | S. cerevisiae deletion strains, locus YPL051W, strain arl3, hits give low values 0.962 | S. cerevisiae deletion strains, locus YPL106C, strain sse1, hits give low values 1 | S. cerevisiae deletion strains, locus YPL240C, strain hsp82, hits give low values 0.983 | S. cerevisiae deletion strains, locus YPL241C, strain CIN2, hits give low values 1 and 1.01 | S. cerevisiae deletion strains, locus YPL256C, strain CLN2, hits give low values 1.07 | S. cerevisiae deletion strains, locus YPR119W, strain clb2, hits give low values 0.991 | S. cerevisiae deletion strains, locus YPR141C, strain kar3, hits give low values 1 | S. cerevisiae deletion strains, locus YPR163C, strain tif3, hits give low values 1 | S. cerevisiae deletion strains, locus YPR167C, strain met16, hits give low values 0.997 | S. cerevisiae deletion strains, strain wtn01, hits give low values 0.985 | S. cerevisiae strains, strain wild type, hits give low values 1.01
